# From the supplement of paper PMC8975748
# Where a name gives a salt, the structure may show the parent alone.
# Test system: Saccharomyces cerevisiae BY4741 SeMeCo community
# Assay: z-score of subpopulation abundance vs DMSO median, subpopulation auxotrophic for HU; higher = larger share of this subpopulation than in DMSO controls
# Details: 10 µM; 24 h; SM minimal medium; subpopulation (auxotrophy): HU
# Method: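 Fluorescent four-plasmid SeMeCo (self-establishing metabolically cooperating S. cerevisiae BY4741 community; plasmids pH-mRuby2, pL-mWasabi, pU-eCFP, pM-TagRFP657) was grown 24 h in minimal SM medium with each Selleck FDA-approved drug at 10 µM in 384-well plates. Cells were fixed and imaged by high-content confocal microscopy. For each auxotrophic subpopulation (and the prototroph), a z-score gives the deviation from the DMSO vehicle-control population median.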
row,SMILES,z-score of subpopulation abundance
1,CCOC(=O)c1c(CSc2ccccc2)n(C)c2cc(Br)c(O)c(CN(C)C)c12 [Arbidol HCl],0.91
2,Cc1cc(NS(=O)(=O)c2ccc(N)cc2)nc(C)n1 [sulfaisodimidine],0.09
3,C=CC[C@@H]1/C=C(\C)C[C@H](C)C[C@H](OC)[C@H]2O[C@@](O)(C(=O)C(=O)N3CCCC[C@H]3C(=O)O[C@H](/C(C)=C/[C@@H]3CC[C@@H](O)[C@H](OC)C3)[C@H](C)[C@@H](O)CC1=O)[C@H](C)C[C@@H]2OC [Tacrolimus (FK506)],1.08
4,CN1CCN(CC(=O)N2c3ccccc3C(=O)Nc3cccnc32)CC1 [Pirenzepine dihydrochloride],-0.67
5,c1ccc(-c2ccc(C(c3ccccc3)n3ccnc3)cc2)cc1 (stereo not given) [Bifonazole],1.01
6,CCOC(=O)c1ccc(O)cc1 [Ethylparaben],1.78
7,Clc1ccc(COC(Cn2ccnc2)c2ccc(Cl)cc2Cl)c(Cl)c1 (stereo not given) [Miconazole Nitrate],15.7
8,COc1ncnc(NS(=O)(=O)c2ccc(N)cc2)c1OC [Sulfadoxine],0.53
9,CO/N=C(\C(=O)N[C@@H]1C(=O)N2C(C(=O)O)=C(Cn3ccc(=N)n3CCO)CS[C@H]12)c1csc(N)n1 [Cefoselis Sulfate],-0.72
10,Cc1ccc(S(=O)(=O)NC(=O)NN2CC3CCCC3C2)cc1 (stereo not given) [Gliclazide],-0.25
11,CC1=CC[C@@](O)(C(C)C)CC1 [Terpinen-4-ol],0.31
12,CCCCCCCCN=c1ccn(CCCCCCCCCCn2ccc(=NCCCCCCCC)cc2)cc1 [Octenidine Dihydrochloride],23.6
13,COC(=O)C1=C(C)NC(C)=C(C(=O)OCCN2CCN(C(c3ccccc3)c3ccccc3)CC2)C1c1cccc([N+](=O)[O-])c1 (stereo not given) [Manidipine],0.65
14,CCCNC(C)C(=O)Nc1ccccc1C (stereo not given) [Prilocaine],0.57
15,CC(C)c1c(C(=O)Nc2ccccc2)c(-c2ccccc2)c(-c2ccc(F)cc2)n1CC[C@@H](O)C[C@@H](O)CC(=O)O [Atorvastatin Calcium],7.9
16,CCOc1cc(NC(C)=O)ccc1C(=O)OC [Ethopabate],-0.22
17,CCCCCOc1ccccc1/C(=C\SC)n1ccnc1 [Neticonazole Hydrochloride],6.23
18,OC(c1ccccc1)(c1ccccc1)C12CC[N+](CCOCc3ccccc3)(CC1)CC2 [Umeclidinium bromide],-0.27
19,NC(=O)[C@@H]1CC[C@@H]2CN1C(=O)N2OS(=O)(=O)O [Avibactam sodium],-0.2
20,C[C@@H](O)[C@H]1C(=O)N2C(C(=O)O)=C(S[C@@H]3CN[C@H](CNS(N)(=O)=O)C3)[C@H](C)[C@H]12 [Doripenem Hydrate],-0.19

row,SMILES,z-score of subpopulation abundance
1,CO/N=C(\C(=O)N[C@@H]1C(=O)N2C(C(=O)O)=C(CSc3nc(=O)c(O)nn3C)CS[C@H]12)c1csc(N)n1 [Ceftriaxone Sodium Trihydrate],0.14
2,CCCN[C@H]1CCc2nc(N)sc2C1 [Pramipexole 2HCl Monohydrate],-0.19
3,CS(=O)(=O)c1ccc(C2=C(c3ccccc3)C(=O)OC2)cc1 [Rofecoxib],0.01
4,CCN[C@@H]1C[C@H](N)[C@@H](O[C@H]2OC(CN)=CC[C@H]2N)[C@H](O)[C@H]1O[C@H]1OC[C@](C)(O)[C@H](NC)[C@H]1O [Netilmicin Sulfate],0.01
5,CN[C@H]1C(=O)N[C@@H]2Cc3ccc(cc3)Oc3cc4cc(c3O[C@@H]3O[C@H](C(=O)O)[C@@H](O)[C@H](O)[C@H]3NC(=O)CCCCCCCCC(C)C)Oc3ccc(cc3Cl)[C@@H](O)[C@@H]3NC(=O)[C@H](NC(=O)[C@@H]4NC(=O)[C@@H](NC2=O)c2cc(cc(O)c2Cl)Oc2cc1ccc2O)c1ccc(O)c(c1)-c1c(O[C@H]2O[C@H](CO)[C@@H](O)[C@H](O)[C@@H]2O)cc(O)cc1[C@@H](C(=O)NCCCN(C)C)NC3=O [Dalbavancin],3.63
6,CO[C@H]1O[C@@H]2O[C@@]3(C)CC[C@H]4[C@H](C)CC[C@@H]([C@H]1C)[C@@]24OO3 [Artemether],0.26
7,CN[C@H]1CC[C@@H](c2ccc(Cl)c(Cl)c2)c2ccccc21 [Sertraline HCl],-1.26
8,C[C@]12CCC(=O)C=C1[C@@H]1C[C@@H]1[C@H]1[C@@H]3[C@@H]4C[C@@H]4[C@@]4(CCC(=O)O4)[C@@]3(C)CC[C@@H]12 [Drospirenone],0.03
9,CNCCCN1c2ccccc2CCc2ccccc21 [Desipramine Hydrochloride],-0.04
10,CCN(CC)C(=O)C1(c2ccccc2)CC1CN (stereo not given) [Milnacipran HCl],-0.14
11,NC(=O)c1cnccn1 [Pyrazinamide],-0.29
12,OCCN1CCN(CCCN2c3ccccc3Sc3ccc(Cl)cc32)CC1 [Perphenazine],0.72
13,O=C1CN2Cc3c(ccc(Cl)c3Cl)N=C2N1 [Anagrelide HCl],0.3
14,"O=c1[nH]cc(F)c(=O)[nH]1 [Fluorouracil (5-Fluoracil, 5-FU)]",8.79
15,O=C(O)Cc1ccccc1Nc1c(Cl)cccc1Cl [Diclofenac Diethylamine],-1.85
16,CCN1CCCC1CNC(=O)c1cc(S(=O)(=O)CC)c(N)cc1OC (stereo not given) [Amisulpride],0.3
17,CN(Cc1cnc2nc(N)nc(N)c2n1)c1ccc(C(=O)N[C@@H](CCC(=O)O)C(=O)O)cc1 [Methotrexate],1.71
18,CCCNCC(O)COc1ccccc1C(=O)CCc1ccccc1 (stereo not given) [Propafenone HCl],0.58
19,COc1cc2c(cc1OC)C(=O)C(CC1CCN(Cc3ccccc3)CC1)C2 (stereo not given) [Donepezil],-0.92
20,COc1cc(O)c(C(=O)Nc2nc(C(=O)NCCN(C(C)C)C(C)C)cs2)cc1OC [Acotiamide hydrochloride],0.71
